Where “and” joins values, the source holds several entries; their conditions need not be identical. Equal entries are not always repeated. Inconclusive results are not listed. Calls of active or inactive are those of the source. Calls follow the shape of the dose curve; as a rule, active = well fitted curve in the direction sought with a large enough effect; inconclusive = small, poorly fitted or top-dose-only effect, or another doubt; inactive = no such curve, though single readings can be large or run the other way.
% is scaled to controls: 0 for no effect and ±100 for the full control effect; potency is read from the fitted curve at half-maximal effect.

The assay is described as follows: qHTS Assay for Identifying Gametocytocidal Compounds (AID 743244).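 As to max response: actives lower the fluorescent signal which means gametocytes are killed.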 As to conditions: P. falciparum 3D7 stage III-V gametocytes, alamarBlue, 72 h; max response: hits give low values. The gist of the method: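 Fluorescence at Ex 525/Em 598 nm, recorded 24 h after alamarBlue addition, reports residual metabolic activity of 3D7 gametocytes (stages III–V) following 72 h compound exposure at 37 °C, 5% CO2.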
Regarding `NC[C@H]1O[C@H](O[C@H]2[C@H](O[C@@H]3O[C@H](CO)[C@@H](O)[C@H]3O)C(O)[C@H](N)C[C@@H]2N)[C@H](N)[C@@H](O)[C@@H]1O` (stereo partly drawn), the max response is 0.613% (inactive).
As for `Cc1c(C(C)C)c(=O)n(-c2ccccc2)n1C`, the max response is 39.2% (inactive).
`CC1(C)OC[C@@H](COC(=O)CCc2ccc(OC[C@@H](O)CNCCNC(=O)N3CCOCC3)cc2)O1`: the max response is -9.37% (inactive) and -4.75% (inactive).
For the compound `CCN(CC)C(=O)N1CCN(C)CC1`, the max response was 0.149% (inactive).
As for `Cc1cccc(C)c1NC(=O)CN1CCN(CCCC(c2ccc(F)cc2)c2ccc(F)cc2)CC1`, the max response was 0.546% (inactive).
For the compound `CC(=O)N/N=C/c1ccc([N+](=O)[O-])o1`, the Potency is 31.6 µM (active).
Turning to `COc1ccc(/C=C/C(=O)c2ccc(OC)cc2OC)cc1`, the max response is -14.8% (inactive).
On the same count and under the same terms, as for `Cc1c(C(N)=O)cc([N+](=O)[O-])cc1[N+](=O)[O-]`, the figure is -0.173% (inactive).
In the case of `CCn1cc(C(=O)O)c(=O)c2cnc(N3CCCC3)nc21`, the max response is -1.94% (inactive).
For `C[C@H]1[C@H](NC(=O)/C(=N/OC(C)(C)C(=O)O)c2csc(N)n2)C(=O)N1S(=O)(=O)O` (stereo in doubt), the max response is -0.904% (inactive).
Consider `COc1ccc(C2C(=O)c3ccccc3C2=O)cc1`, for which the max response is 5.04% (inactive).
As for `CC(=O)OCC(=O)[C@@]12N=C(C)O[C@@H]1C[C@H]1[C@@H]3CCC4=CC(=O)C=C[C@]4(C)[C@H]3[C@@H](O)C[C@@]12C`, the max response is -5.59% (inactive).
Turning to `NC(=O)CC[C@@H]1NC(=O)[C@H](Cc2ccccc2)NC(=O)[C@H](Cc2ccc(O)cc2)NC(=O)CCSSC[C@@H](C(=O)N2CCC[C@H]2C(=O)N[C@@H](CCCN=C(N)N)C(=O)NCC(N)=O)NC(=O)[C@H](CC(N)=O)NC1=O`, the max response is 1.03% (inactive) and -0.48% (inactive).

These data come from PubChem BioAssay (NCATS).
